This is a sample that favours compounds with a hit; in the whole collection about 11% have one here.
ALDH1A1 inh: blocks purified human ALDH1A1 activity; Purified ALDH1A1, NADH fluorescence, propionaldehyde substrate; P00352; Potency, µM (series often up to 75.3 µM), inactives show at the highest dose activity, negative = inhibition, usual class: inhibitors; 7.3% of 220,000 active; active = well fitted inhibition curve with a large enough effect, not every such curve was filed as active; inconclusive = small, poorly fitted or top-dose-only effect, or another doubt; inactive = no such curve, though single readings can be large or run the other way;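 also: potency is read from the fitted curve at half-maximal effect; plate controls were no enzyme wells and a reference inhibitor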
PNC assembly inh: blocks assembly of the perinucleolar compartment. AID 2417. PC3M PTB-GFP, PNC prevalence imaging, 16 h; active compounds read low. 3.1% of 140,000 active. activity change (PNC), negative = inhibition, % at 10 µM;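 active = readout at or below -70, meaning at least 70% loss of cells showing the perinucleolar compartment, a nuclear body marking cancer cells; inconclusive = readout between -30 and a set limit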;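 also: plate controls were DMSO wells for no effect and camptothecin positive control wells for full effect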
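Read-out is percentage of cells bearing a perinucleolar compartment, from automated 20x imaging of fixed, Hoechst-stained PC3M PTB-GFP cells. Cells were seeded 4 h, then exposed 16 h to compound (23 nl of library stock) in duplicate plates.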
GoLoco inh red: inhibitors of human Gai1-RGS12 GoLoco interaction (red fluorophore); Potency, µM (doses to about 61.6 µM), inactives show at the highest dose activity, negative = inhibition, usual class: inhibitors; 0.44% of 230,000 active; P63096; Gai1:RGS12 GoLoco peptide FP, rhodamine, 10 min; active = well fitted inhibition curve with a large enough effect, not every such curve was filed as active; inactive = no such curve, though single readings can be large or run the other way; also: potency is read from the fitted curve at half-maximal effect; % is scaled to controls: 0 for no effect and ±100 for the full control effect; nearly all actives have a fitted effect of over 30% in size
Target sequence (P63096 whole entry, looked up): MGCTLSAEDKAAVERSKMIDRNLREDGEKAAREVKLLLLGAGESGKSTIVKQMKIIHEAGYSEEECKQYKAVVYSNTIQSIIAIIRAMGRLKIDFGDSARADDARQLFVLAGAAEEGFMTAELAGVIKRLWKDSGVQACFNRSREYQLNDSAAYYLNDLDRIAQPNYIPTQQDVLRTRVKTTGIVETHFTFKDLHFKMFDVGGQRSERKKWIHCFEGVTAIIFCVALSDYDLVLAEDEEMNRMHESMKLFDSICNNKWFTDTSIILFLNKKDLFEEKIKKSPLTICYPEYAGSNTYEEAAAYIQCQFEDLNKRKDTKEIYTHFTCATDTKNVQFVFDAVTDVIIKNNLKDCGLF
HTT cytoprotect: cytoprotection in Huntington HTT-Q103 PC12 cell model | PC12 HTT-Q103 induced, cytoprotection, ATP luminescence, 40 h | Potency, µM (highest dose often 56.4 µM), for inactives: cytoprotection (ATP increase), most hits filed as activators | 0.14% of 230,000 active | AID 1471; also: potency is read from the fitted curve at half-maximal effect; % of control where 0% means no effect; nearly all actives have a fitted effect of over 45% in size
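Rat PC12, Q103 Htt exon1-GFP fusion, ecdysone promoter; tebufenozide inducer 100 nM final; compound titration; qHTS, 1500 cells/well; ATPlite luminescent read.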
HTT aggregate: inhibitors of mutant huntingtin aggregate formation in PC12 cells | PC12 HttQ103-GFP aggregates, Acumen cytometry, 40 h | Potency, µM (titrated, usually from 46.1 µM), without a hit: at the highest dose activity change, negative = inhibition, actives largely listed as inhibitors | 1.1% of 220,000 active; also: potency is read from the fitted curve at half-maximal effect; % is scaled to controls: 0 for no effect and ±100 for the full control effect; nearly all actives have a fitted effect of over 60% in size
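Aggregate formation scored by laser-scanning cytometer (488 excitation, 500–530 emission) in lysed PC12 cells expressing Q103-GFP after 100 nM tebufenozide induction; library tested in dose series, with ATPLite reagent added in the multiplex.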
HPGD inh: HPGD (human) dehydrogenase inhibition | purified HPGD, NADH fluorescence kinetic, PGE2 substrate | Potency, µM, for inactives: top-dose activity change, negative = inhibition, most hits filed as inhibitors | 4.3% of 150,000 active | P15428; active = well fitted inhibition curve with a large enough effect, not every such curve was filed as active; inconclusive = small, poorly fitted or top-dose-only effect, or another doubt; inactive = no such curve, though single readings can be large or run the other way; also: potency is read from the fitted curve at half-maximal effect; % is scaled to controls: 0 for no effect and ±100 for the full control effect
Target sequence (P15428 whole entry, looked up): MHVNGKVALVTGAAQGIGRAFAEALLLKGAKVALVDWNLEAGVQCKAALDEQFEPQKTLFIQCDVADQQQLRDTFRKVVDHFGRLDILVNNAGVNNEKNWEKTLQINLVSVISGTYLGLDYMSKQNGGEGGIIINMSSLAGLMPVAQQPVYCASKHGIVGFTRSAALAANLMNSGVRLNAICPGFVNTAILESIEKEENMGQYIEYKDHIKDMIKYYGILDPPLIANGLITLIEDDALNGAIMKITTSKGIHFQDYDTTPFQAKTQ
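20 nM HPGD preincubated 15 min at room temperature with compound in 50 mM Tris-HCl pH 8, 0.01% Tween 20. Started with 1 mM NAD+ and 30 uM prostaglandin E2; NADH fluorescence (360/450 nm) read 5 times over 30-s intervals, last minus first.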
Active calls of the source: *; i = inactive; ? = inconclusive; · = no result shown; [ ] = another dose, or the depositor's remark. Unless noted, calls follow the shape of the dose curve; as a rule, active = well fitted curve in the direction sought with a large enough effect; inconclusive = small, poorly fitted or top-dose-only effect, or another doubt; inactive = no such curve, though single readings can be large; an effect the other way counts as inactive or inconclusive.

SMILES | ALDH1A1 inh | PNC assembly inh | GoLoco inh red | HTT cytoprotect | HTT aggregate | HPGD inh
COc1ccc(NC(=O)CN2CCN(CC(=O)Nc3ccccc3Cl)CC2)cc1 | 8.91µM* | 50.8 | 6.4% | -21.4% | -5.0% | -0.9%
COc1ccc(OC2C(=O)N(Cc3ccc(F)cc3)C2c2ccc(OC)c(OC)c2)cc1 (configuration not stated) | ? | 33.5 | 10.5% | -44.0% | 5.0% | -3.0%
COC(=O)CSC1=C(C#N)C(=O)NC(c2ccccc2)S1 (configuration not stated) | 23.8µM* | 23.1 | -7.0% | 5.0% | 0.8% | -22.5%
Fc1cccc(Cc2noc(CN3CCCN(C4Cc5ccccc5C4)CC3)n2)c1 | 3.55µM* | · | 28.1% | -0.2%[10 µM] | -24.3%[9.22 µM] | ·
CC(=O)C1=C(C)NC(SCC(N)=O)=C(C#N)C1CC(C)C (configuration not stated) | 32.2% | · | 7.5% | -4.8% | 5.3% | ·
COc1ccccc1N1CCN(Cc2ccc(Br)o2)CC1 | 12.6µM* | 12.4 | -8.9% | 2.5% | 32.5% | -8.8%
Cc1ccccc1NC(=S)NCCC(c1ccccc1)c1ccccc1 | -6.2% | 6.2 | 7.0% | -79.8% | ? | -1.6%
COc1ccc(NC(=S)NC(NC(=O)c2cccc(Cl)c2)C(Cl)(Cl)Cl)c([N+](=O)[O-])c1 (configuration not stated) | 17.8µM* | 12.9 | -2.3% | 17.6%[10 µM] | 28.2µM* | -12.5%
CCN(CC)S(=O)(=O)c1ccc(N2CCCC2)c(NS(=O)(=O)c2ccc(F)cc2)c1 | 0.631µM* | ? | 104.9% | 21.3%[10 µM] | ? | -26.6%
O=C(Nc1ccon1)c1csc2c1CCCC2 | -11.5% | ? | 8.5% | -0.3% | -7.6% | ?
N#Cc1c(-c2cccnc2)c2c([nH]c1=S)CCCC2 | ? | 22.2 | · | -0.7% | 2.8% | ·
Cc1c(C(=O)N2CCCC(C)C2)sc2ncnc(N3CCCCC3C)c12 (configuration not stated) | 12.6µM* | · | 11.1% | -17.4% | -7.4% | ·
CCC[n+]1cn(/C(C(=S)Nc2cccc(Cl)c2C)=C(/[O-])c2ccc(OC)c(OC)c2)c2ccccc21 | -3.9% | · | 10.4% | -1.9%[10 µM] | 3.8% | ·
COc1ccc(C2CC(=O)N(CCCN(C)CCc3ccc(OC)c(OC)c3)C2)cc1 (configuration not stated) | 14.1µM* | · | -32.1% | -33.5% | ? | ·
COCC(=O)N1CCC[C@@]2(CCN(c3ccncc3)C2)C1 | 8.5% | · | 9.7% | -5.0% | · | -2.7%
Cc1ccccc1NC(=O)CN1C(=O)S/C(=C\c2cccn2-c2cccc(C(=O)O)c2)C1=O | ? | ? | 136.5% | 0.3% | 13.2% | 28.2µM*
CC1Oc2ccccc2N(CC(=O)N(Cc2ccccc2)Cc2ccccn2)C1=O (configuration not stated) | 13.9% | ? | -2.1% | 5.7%[10 µM] | -1.0% | 1.6%
COc1ccc(C)cc1NC(=O)C(OC(=O)CNC(=O)c1cc(C)cc(C)c1)c1ccccc1 (configuration not stated) | ? | ? | 5.0% | -20.1%[10 µM] | 4.8% | -3.1%
Cc1ccccc1-n1c(SCC(=O)N2CCCC2)nnc1-c1ccccn1 | -18.2% | -14.7 | -7.6% | 3.9%[10 µM] | -0.2% | ?
Cc1ccc(N2C(=O)C3C4C=CC(CNC(=S)N5CCN(c6ccccn6)CC5)(O4)C3C2=O)cc1 (configuration not stated) | ? | · | -24.0% | -15.5% | ? | ·
CC(C)Cn1c(-c2csc(C(C)C)c2)n[nH]c1=S | ? | · | -5.2% | -9.2% | 6.0%[9.22 µM] | ·
COc1ccc(CN(C(C)=O)c2cccc(C)c2C)cc1 | 5.01µM* | -107.1* | 1.3% | -38.1% | -5.8% | -3.7%
CC(C)Oc1ccc(C(=O)NCc2ccco2)cc1 | -8.2% | 51.5 | 1.1% | -18.8% | -9.6% | 17.8µM*
Cc1ccc(C)n1-c1sc2c(c1C#N)CCCC2 | -5.0% | -100.0* | 10.6% | 19.7%[10 µM] | ? | -15.6%
Nc1ccc(-c2ccc(C(=O)O)s2)cn1 | ? | · | -1.2% | ? | -3.7% | ·
SMILES | ALDH1A1 inh | PNC assembly inh | GoLoco inh red | HTT cytoprotect | HTT aggregate | HPGD inh
Cc1nonc1C1CCCN1Cc1cn[nH]c1-c1ccc(-c2ccccc2)cc1 (configuration not stated) | 7.08µM* | · | 2.3% | 11.7%[10 µM] | 8.6%[9.22 µM] | ·
COCCn1c(=O)c(CCc2ccccc2)nc2cnc(Oc3ccccc3)nc21 | ? | · | 0.5% | -9.4% | · | ·
Cc1nc2oc(C(=O)c3ccccc3)c(N)c2c2c1COC(C)(C)C2 | 14.1µM* | -13.6 | 11.7% | -9.0%[10 µM] | 3.9% | -12.0%
OCCN1CCOCCN(CCO)CCOCC1 | 8.2% | -12.6 | 4.9% | 5.2% | -1.4% | 0.7%
O=C(c1cnc2ccccn2c1=O)N1CCCc2ccccc21 | 8.91µM* | 21.4 | 4.9% | 0.3% | -5.6% | -9.4%
COCCNC(=O)C1(C)C=CCN1C(C)=O (configuration not stated) | 2.5% | · | 0.2% | 1.4% | · | -19.7%
COC(=O)[C@H](C)NC(=O)Nc1cccc(Br)c1 | 3.8% | · | 5.6% | 4.1%[10 µM] | -3.1%[9.22 µM] | ·
Cc1nc2ncnn2c(C)c1CCC(=O)Nc1ccc(S(=O)(=O)N2CCCCCC2)cc1 | 6.31µM* | -93.8* | -2.1% | -4.1% | -12.0% | 15.8µM*
O=C(NC1CCCCC1)C(c1ccc2ncccc2c1)N(Cc1ccc(F)cc1)C(=O)c1ccc2c(c1)OCCO2 (configuration not stated) | ? | -7.8 | -2.8% | -16.7% | -21.4% | -5.4%
Cc1ccc(C(=O)CSc2ncnc3ccccc23)o1 | ? | · | 11.1% | · | -0.4% | ·
Cc1cc(=O)[nH]c(SCC(=O)c2ccccc2)c1C#N | 17.8µM* | ? | 7.3% | -12.7% | -24.3% | ?
COCC1=Cc2cc3c(cc2C(C(C(=O)OC)C(=O)OC)N1C(=O)OC)OCO3 (configuration not stated) | -4.8% | · | -1.4% | -32.3% | · | -0.5%
O=c1c(-c2ccc(O)cc2)coc2c(C3OC(CO)C(O)C(O)C3O)c(O)ccc12 (configuration not stated) | ? | · | 4.4% | 6.5% | · | ?
C=CCN(C(=O)C1=NN(C2CCS(=O)(=O)C2)C(=O)CC1)c1nc(-c2ccc([N+](=O)[O-])cc2)cs1 (configuration not stated) | -10.9% | · | 10.2% | -31.2% | ? | ·
CN1CCc2c(n(CC(O)CN(CCO)CCO)c3ccccc23)C1=O (configuration not stated) | 0.3% | · | 9.7% | -10.0%[10 µM] | 3.0%[9.22 µM] | ·
COC(=O)c1ccc2c(c1)C(C)(C)C(/C=C/c1ccc(O)cc1)=[N+]2C | ? | ? | 129.6% | -61.7%[10 µM] | -23.9%[9.22 µM] | -14.0%
COC(=O)[C@@]1(Cc2ccc(OC)cc2)[C@H]2c3cc(C(=O)N4CCCC4)n(Cc4cc(F)cc5c4OCOC5)c3C[C@H]2CN1C(=O)c1ccccc1 | -1.6% | · | -3.2% | -67.4% | · | -5.7%
Cn1c[n+](C)cc1-c1ccc(/C(N)=N/O)cc1 | ? | -80.3* | 0.5% | -6.0%[10 µM] | 4.2% | -12.5%
CC(C)CCNC(=O)c1ccc(-c2ccccc2)cc1 | 4.2% | · | 13.5% | -82.5% | 2.4%[9.22 µM] | ·
CCn1c(CNC(=O)c2ccco2)nnc1SCC(=O)Nc1cc(C(F)(F)F)ccc1Cl | -1.4% | -5.2 | 1.6% | 30.5%[10 µM] | 19.1% | -5.7%
CCOC(=O)c1ccc2nc(Nc3nc4ccc(F)cc4s3)sc2c1 | ? | -106.7* | 13.8% | · | 26.9% | ?

From PubChem BioAssay
